Results reported in PubChem BioAssay (NCI).
Compounds without any hit were thinned out: in the full panel of roughly 79,000, 15% have a hit. Active and inactive are the calls of the source. Rule as the data show it: active = growth inhibition above about 70%; inactive = the rest.

Assays:
[1] = NCI Yeast Anticancer Drug Screen. Data for the rad52 strain (AID 147);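 also: 0% = growth of vehicle-treated control cultures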; conditions: S. cerevisiae rad52 mutant growth inhibition, active compounds read high
In short: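 Genetically altered yeast (DNA damage repair defect) treated with compound; inhibition calculated relative to vehicle.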

[2] = NCI Yeast Anticancer Drug Screen. Data for the wt1 strain (AID 149);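 also: 0% = growth of vehicle-treated wt1 cultures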; conditions: S. cerevisiae wt1 strain (SPY 50644) growth inhibition, active compounds read high
In short: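 Growth inhibition read against vehicle controls after compound exposure of the wt1 yeast strain.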

[3] = NCI Yeast Anticancer Drug Screen. Data for the rad50EPP+ strain (AID 151);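 also: 0% = growth of vehicle-treated control cultures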; conditions: S. cerevisiae rad50 mutant strain, active compounds read high
In short: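 Strain rad50EPP+; compound exposure; % growth inhibition vs vehicle.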

[4] = NCI Yeast Anticancer Drug Screen. Data for the rad50 strain (AID 155);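 also: 0% = growth of vehicle-only cultures of the same strain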; conditions: S. cerevisiae rad50 strain growth inhibition, active compounds read high
In short: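 Readout: growth inhibition relative to vehicle-treated cultures. Compound exposure was carried out in a genetically defined yeast strain deficient in DNA damage repair.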

[5] = NCI Yeast Anticancer Drug Screen. Data for the mec2-1 strain (AID 157); conditions: S. cerevisiae mec2-1 strain, active compounds read high
In short: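 Cells of the genetically defined mec2-1 yeast strain are incubated with test compound. Inhibition of growth is calculated against vehicle-treated controls.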

[6] = NCI Yeast Anticancer Drug Screen. Data for the rad14 strain (AID 159);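 also: 0% = growth of vehicle-treated control cultures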; conditions: S. cerevisiae rad14 strain growth inhibition, active compounds read high
In short: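 Growth inhibition vs vehicle controls; genetically altered yeast strain (DNA damage repair defect) treated with test compounds.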

[7] = NCI Yeast Anticancer Drug Screen. Data for the sgs1 mgt1 strain (AID 161);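 also: 0% = growth of cultures given vehicle only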; conditions: S. cerevisiae sgs1 mgt1 strain, active compounds read high
In short: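 Genetically altered yeast, compound exposure, growth inhibition relative to vehicle.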

[8] = NCI Yeast Anticancer Drug Screen. Data for the CLN2oe strain (AID 163);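 also: 0% = growth of vehicle-only control cultures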; conditions: S. cerevisiae CLN2oe strain, active compounds read high
In short: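 Strain altered in cell-cycle control, incubated with compound; growth compared to solvent-treated controls.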

[9] = NCI Yeast Anticancer Drug Screen. Data for the cln2 rad14 strain (AID 165);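 also: 0% = growth equal to vehicle treated cultures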; conditions: S. cerevisiae cln2 rad14 strain, active compounds read high
In short: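 The screen exposed genetically defined yeast (cln2 rad14) to test compounds and scored growth inhibition relative to vehicle-treated controls.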

[10] = NCI Yeast Anticancer Drug Screen. Data for the bub3 strain (AID 167); conditions: S. cerevisiae bub3 mutant strain, active compounds read high
In short: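 Readout: yeast growth inhibition, expressed relative to vehicle-only wells. The test organism is a mutant strain from a panel with lesions in DNA repair or checkpoint genes.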

[11] = NCI Yeast Anticancer Drug Screen. Data for the wt2 strain (AID 169);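 also: 0% = growth of vehicle-treated yeast cultures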; conditions: S. cerevisiae wt2 strain growth inhibition, active compounds read high
In short: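 Steps: yeast strain treated with compound; growth recorded; inhibition calculated relative to cultures given vehicle alone.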

[12] = NCI Yeast Anticancer Drug Screen. Data for the mlh1 strain (AID 171);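 also: 0% = growth of vehicle-treated control cultures of the same strain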; conditions: S. cerevisiae mlh1 strain growth inhibition, active compounds read high
In short: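 Yeast screen: mutant strain plus compound, growth scored against vehicle control wells.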

[13] = NCI Yeast Anticancer Drug Screen. Data for the sgs1 strain (AID 173);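 also: 0% = growth of vehicle-only control cultures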; conditions: S. cerevisiae sgs1 mutant, active compounds read high
In short: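 Inhibition of yeast growth served as the measure. The mutant strain was treated with each compound, and growth was normalised to cultures receiving vehicle alone.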

[14] = NCI Yeast Anticancer Drug Screen. Data for the mlh1 rad18 strain (AID 175); conditions: S. cerevisiae mlh1 rad18 strain growth inhibition, active compounds read high
In short: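 Compound-treated yeast growth, normalised to vehicle controls. Strain bears defined DNA repair mutations.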

[15] = NCI Yeast Anticancer Drug Screen. Data for the rad18 strain (AID 177); conditions: S. cerevisiae rad18 mutant growth inhibition, active compounds read high
In short: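 Inhibition values reflect reduced yeast growth compared with vehicle-treated controls, using a strain engineered with a DNA damage repair defect.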

[16] = NCI Yeast Anticancer Drug Screen. Data for the mgt1 strain (AID 153); conditions: S. cerevisiae mgt1 mutant growth inhibition, active compounds read high
In short: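 Read-out: yeast growth inhibition vs vehicle control. Strain mgt1, drawn from a panel altered in DNA damage repair or cell cycle control.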

[17] = at 5.0 µM (retest, dose inferred, filed as 0.5)
[18] = at 50.0 µM (retest, dose inferred, filed as 5.0)

Measured: growth inhibition

CC(C)/C(Cl)=N\OC(=O)Nc1ccccc1F
inactive: [1]; at 1.2 µM 4% | [1]; at 3.7 µM 9% | [1]; at 11.0 µM 19% | [1]; at 33.0 µM 35% | [1]; at 100.0 µM 35% | [2]; at 1.2 µM 1% | [2]; at 3.7 µM 4% | [2]; at 11.0 µM 9% | [2]; at 33.0 µM 17% | [2]; at 100.0 µM 18% | [3]; at 1.2 µM 18% | [3]; at 3.7 µM 28% | [3]; at 11.0 µM 46% | [3]; at 33.0 µM 59% | [3]; at 100.0 µM 46% | [4]; at 1.2 µM 9% | [4]; at 3.7 µM 17% | [4]; [17] 2% | [4]; at 11.0 µM 21% | [4]; at 33.0 µM 43% | [4]; at 50.0 µM -7.75% | [4]; at 100.0 µM 40% | [5]; at 1.2 µM 11% | [5]; at 3.7 µM 17% | [5]; [17] -1% | [5]; at 11.0 µM 23% | [5]; at 33.0 µM 31% | [5]; at 100.0 µM 31% | [6]; at 1.2 µM 6% | [6]; at 3.7 µM 14% | [6]; at 11.0 µM 9% | [6]; at 33.0 µM 23% | [6]; at 100.0 µM 26% | [7]; [17] -38% | [7]; at 50.0 µM 62.5% | [8]; at 1.2 µM 15% | [8]; at 3.7 µM 14% | [8]; at 11.0 µM 19% | [8]; at 33.0 µM 19% | [8]; at 100.0 µM 23% | [9]; [17] 23% | [9]; [18] 37% | [9]; at 50.0 µM 35.1% | [10]; at 1.2 µM 55% | [10]; [17] 49% | [11]; at 1.2 µM 0% | [11]; at 3.7 µM 5% | [11]; at 11.0 µM 15% | [11]; at 33.0 µM 41% | [11]; at 100.0 µM 29% | [12]; at 1.2 µM 3% | [12]; at 3.7 µM 5% | [12]; at 11.0 µM 14% | [12]; at 33.0 µM 22% | [12]; at 100.0 µM 20% | [13]; at 1.2 µM 6% | [13]; at 3.7 µM 13% | [13]; at 11.0 µM 34% | [13]; at 33.0 µM 60% | [13]; at 100.0 µM 49% | [14]; [17] -15% | [14]; [18] 66% | [14]; at 50.0 µM 58.9% | [15]; at 1.2 µM -6% | [15]; at 3.7 µM 3% | [15]; at 11.0 µM 17% | [15]; at 33.0 µM 43% | [15]; at 100.0 µM 41%
active: [4]; [18] 85% | [5]; [18] 86% | [5]; at 50.0 µM 76% | [7]; [18] 82% | [10]; at 3.7 µM 83% | [10]; at 11.0 µM 92% | [10]; at 33.0 µM 93% | [10]; [18] 98% | [10]; at 50.0 µM 82% | [10]; at 100.0 µM 94%

COc1ccc2ccc3ccccc3c2c1C=O
inactive: [1]; at 1.2 µM -5% | [1]; at 3.7 µM -5% | [1]; at 11.0 µM -3% | [1]; at 33.0 µM 0% | [1]; at 100.0 µM 63% | [2]; at 1.2 µM -3% | [2]; at 3.7 µM -5% | [2]; at 11.0 µM -5% | [2]; at 33.0 µM -4% | [16]; at 1.2 µM -7% | [16]; at 3.7 µM -6% | [16]; at 11.0 µM -7% | [16]; at 33.0 µM -5% | [5]; at 1.2 µM -6% | [5]; at 3.7 µM -6% | [5]; [17] 9% | [5]; at 11.0 µM -6% | [5]; at 33.0 µM 0% | [5]; [18] 50% | [5]; at 50.0 µM 13.2% | [6]; at 1.2 µM 3% | [6]; at 3.7 µM 5% | [6]; at 11.0 µM 5% | [6]; at 33.0 µM 14% | [7]; [17] 7% | [7]; [18] 68% | [7]; at 50.0 µM 55.8% | [8]; at 1.2 µM -6% | [8]; at 3.7 µM -6% | [8]; at 11.0 µM -2% | [8]; at 33.0 µM -2% | [9]; [17] 15% | [9]; [18] 16% | [9]; at 50.0 µM 17.6% | [10]; at 1.2 µM -2% | [10]; at 3.7 µM 0% | [10]; [17] 5% | [10]; at 11.0 µM -5% | [10]; at 33.0 µM -2% | [10]; [18] 11% | [10]; at 50.0 µM -11.7% | [12]; at 1.2 µM -6% | [12]; at 3.7 µM -5% | [12]; at 11.0 µM -5% | [12]; at 33.0 µM -6% | [12]; at 100.0 µM 29% | [13]; at 1.2 µM -4% | [13]; at 3.7 µM -1% | [13]; at 11.0 µM 4% | [13]; at 33.0 µM 10% | [13]; at 100.0 µM 50% | [14]; [17] 14% | [14]; at 50.0 µM 57.1% | [15]; at 1.2 µM -2% | [15]; at 3.7 µM 2% | [15]; at 11.0 µM 3% | [15]; at 33.0 µM 9%
active: [2]; at 100.0 µM 93% | [16]; at 100.0 µM 74% | [5]; at 100.0 µM 96% | [6]; at 100.0 µM 83% | [8]; at 100.0 µM 81% | [10]; at 100.0 µM 76% | [14]; [18] 89% | [15]; at 100.0 µM 83%
